Data published in PubChem BioAssay (EPA / NIEHS).
Inconclusive results are not listed. The source made the active and inactive calls. How the source made its calls: active means hit-call score of the fitted dose curve at least 0.9, where 1 is the maximum; inconclusive means response in the unintended direction; inactive means score below 0.9.

Legend:
[1] = TOX21_p53_BLA_p2_viability: Viability Assessment in the Tox21 HCT-116 p53 Agonism Beta-lactamase Assay, Phase 2 (AID 2283591);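 further: compound exposure lasted 16 h at 37 °C; actives lower the ATP signal meaning cytotoxicity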
Summary of the method: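 HCT116 p53-bla cells, 4000/well, dosed after 5 h plating (217-fold dilution of DMSO stocks) and incubated 16 h at 37C. Viability taken as cellular ATP by CellTiter-Glo luminescence after 30 min RT; signal loss marks cytotoxicity.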

[2] = molecular target: Cellular tumor antigen p53 (Homo sapiens) (UniProt P04637); experiment: TOX21_p53_BLA_p2_ratio: Tox21 HCT-116 p53 Agonism Beta-lactamase Assay, Ratio, Phase 2 (AID 2283592)
Summary of the method: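 HCT116 p53-bla; 4000 cells/well; 5 h pre-incubation; cpd in DMSO, 217-fold dilution; 16 h 37C/5% CO2; CCF4-AM 2 h RT; Ex 405, Em 460/530 ratio; DMSO = baseline; positive fitting direction.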

[3] = TOX21_p53_BLA_p3_viability: Viability Assessment in the Tox21 HCT-116 p53 Agonism Beta-lactamase Assay, Phase 3 (AID 2283593);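 further: cells exposed to compound for 16 h before reading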
Summary of the method: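 HCT116 cells, 4000/well, dosed 5 h after plating by pin transfer (217-fold dilution from DMSO stock) and incubated 16 h at 37C, 5% CO2. Viability read as ATP luminescence with CellTiter-Glo after 30 min at room temperature.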

[4] = TOX21_p53_BLA_p5_viability: Viability Assessment in the Tox21 HCT-116 p53 Agonism Beta-lactamase Assay, Phase 5 (AID 2283600)
Summary of the method: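 4000 cells/well; 5 h pre-incubation; DMSO compounds pin-transferred, 217-fold dilution; 16 h, 37C/5% CO2; CCF4-AM 2 h RT; CellTiter-Glo 30 min RT; luminescence.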

[5] = molecular target: Cellular tumor antigen p53 (Homo sapiens) (UniProt P04637); experiment: TOX21_p53_BLA_p4_ratio: Tox21 HCT-116 p53 Agonism Beta-lactamase Assay, Ratio, Phase 4 (AID 2283601)
Summary of the method: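 HCT-116 p53 beta-lactamase reporter cells (4000/well) preincubated 5 h, then compound (217-fold dilution of DMSO stock) for 16 h at 37C. CCF4-AM substrate added 2 h at room temperature; 460/530 nm emission ratio fitted upward versus DMSO.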

[6] = molecular target: Cellular tumor antigen p53 (Homo sapiens) (UniProt P04637); experiment: TOX21_p53_BLA_p3_ratio: Tox21 HCT-116 p53 Agonism Beta-lactamase Assay, Ratio, Phase 3 (AID 2283596)
Summary of the method: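 HCT116 p53-bla cells (4000/well) given compound in DMSO (217-fold dilution) after 5 h, incubated 16 h at 37C. CCF4-AM substrate 2 h at room temperature; 460/530 nm emission ratio, gain fitted against DMSO.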

[7] = TOX21_p53_BLA_p4_viability: Viability Assessment in the Tox21 HCT-116 p53 Agonism Beta-lactamase Assay, Phase 4 (AID 2283597);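 further: hits lower the luminescence signal meaning cytotoxicity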
Summary of the method: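 Cells plated, 5 h pre-incubation; DMSO compounds pinned (217-fold dilution); 16 h, 37C/5% CO2; CCF4-AM 2 h RT; CellTiter-Glo 30 min RT; luminescence read.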

[8] = molecular target: Cellular tumor antigen p53 (Homo sapiens) (UniProt P04637); experiment: TOX21_p53_BLA_p5_ratio: Tox21 HCT-116 p53 Agonism Beta-lactamase Assay, Ratio, Phase 5 (AID 2283599)
Summary of the method: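 HCT-116 p53-bla cells (4000/well) plated 5 h, dosed with compound (217-fold DMSO dilution) for 16 h at 37 C; CCF4-AM substrate 2 h at room temperature. Activity is the 460/530 nm emission ratio (405 nm excitation), fitted in gain-of-signal direction versus DMSO.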

Cellular tumor antigen p53 (Homo sapiens), sequence (P04637 whole entry, looked up): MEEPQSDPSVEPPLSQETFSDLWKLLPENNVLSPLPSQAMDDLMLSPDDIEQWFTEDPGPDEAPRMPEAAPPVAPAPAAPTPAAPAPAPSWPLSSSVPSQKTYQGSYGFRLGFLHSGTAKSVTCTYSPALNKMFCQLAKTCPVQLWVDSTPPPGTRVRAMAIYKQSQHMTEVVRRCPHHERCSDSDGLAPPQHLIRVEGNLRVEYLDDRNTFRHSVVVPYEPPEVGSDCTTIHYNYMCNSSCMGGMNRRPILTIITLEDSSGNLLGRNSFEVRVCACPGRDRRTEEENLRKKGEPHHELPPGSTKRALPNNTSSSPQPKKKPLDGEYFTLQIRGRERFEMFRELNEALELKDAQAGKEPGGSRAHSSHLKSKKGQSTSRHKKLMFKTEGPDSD

| Structure (SMILES) | outcome [1] | outcome [2] | outcome [3] | outcome [4] | outcome [5] | outcome [6] | outcome [7] | outcome [8] | AC50 [2] | AC50 [8] | AC50 [5] |
| --- | --- | --- | --- | --- | --- | --- | --- | --- | --- | --- | --- |
| O=C(OC(=O)c1ccccc1)c1ccccc1 | inactive | inactive | inactive | inactive | inactive | – | – | – | – | – | – |
| CC(=O)OCC(=O)[C@@]1(O)[C@H](OC(C)=O)C[C@H]2[C@@H]3CCC4=CC(=O)C=C[C@]4(C)[C@@]3(F)[C@@H](O)C[C@@]21C | inactive | inactive | – | – | – | inactive | inactive | – | – | – | – |
| O=C(OC1C[C@H]2CC[C@@H](C1)[N+]21CCCC1)C(O)(c1ccccc1)c1ccccc1 (stereo partly drawn) | inactive | inactive | inactive | – | inactive | – | – | – | – | – | – |
| COc1ccc(C2C(=O)c3ccccc3C2=O)cc1 | inactive | inactive | inactive | inactive | inactive | – | – | – | – | – | – |
| CN(C)c1ccc(/C=C/c2ccc([N+](=O)[O-])cc2)cc1 | inactive | inactive | – | – | – | inactive | inactive | – | – | – | – |
| C[N+](C)(C)CCOC(=O)CCC(=O)OCC[N+](C)(C)C | inactive | inactive | – | – | – | inactive | inactive | inactive | – | – | – |
| CN(C)CCCNCCC#N | inactive | inactive | inactive | inactive | inactive | – | – | – | – | – | – |
| CC(=O)Nc1ccc(N)cc1 | inactive | inactive | inactive | – | inactive | – | – | – | – | – | – |
| Cc1ccccc1C(=O)N1CC/C(=N\OS(=O)(=O)O)c2ccc(Cl)cc21 | inactive | inactive | – | inactive | inactive | inactive | inactive | inactive | – | – | – |
| CCc1cccc2c3c([nH]c12)C(CC)(CC(=O)O)OCC3 (stereo not drawn) | inactive | inactive | – | inactive | inactive | inactive | inactive | inactive | – | – | – |
| CC(CNC1CCCCC1)OC(=O)c1ccccc1 (stereo not drawn) | inactive | inactive | – | inactive | – | inactive | inactive | inactive | – | – | – |
| CCN(CC)CCOc1ccc2nc(N(C)C)sc2c1 | inactive | inactive | – | inactive | – | inactive | inactive | inactive | – | – | – |
| N#Cc1ccc2c(c1)N(CCCN1CCC(O)CC1)c1ccccc1S2 | inactive | – | – | inactive | – | inactive | inactive | – | 40.4 µM (active) | 35.4 µM (active) | 25.1 µM (active) |
| ClC(Cl)(Cl)c1ccc(C(Cl)(Cl)Cl)cc1 | inactive | inactive | – | inactive | – | inactive | inactive | inactive | – | – | – |
| Brc1c2ccccc2cc2ccccc12 | inactive | inactive | – | inactive | inactive | inactive | inactive | inactive | – | – | – |
| NS(=O)(=O)c1cc2c(cc1C(F)(F)F)NCNS2(=O)=O | inactive | inactive | – | inactive | – | inactive | inactive | inactive | – | – | – |
